An excerpt weighted towards active compounds, which were near 19% of everything screened.
TDP1 block – qHTS Assay for Inhibitors of Tyrosyl-DNA Phosphodiesterase (TDP1). Tyrosyl-DNA phosphodiesterase 1 (Homo sapiens), Q9NUW8. recombinant TDP1, AlphaScreen DNA substrate cleavage. Potency, µM (titrated, usually from 130 µM), for inactives: top-dose activity change, negative = inhibition, hits mostly inhibitors. 350,000 compounds, 0.28% hits. AID 485290, 2010; also: potency is read from the fitted curve at half-maximal effect; nearly all actives have a fitted effect of over 40% in size
Target sequence (Q9NUW8 whole entry, looked up): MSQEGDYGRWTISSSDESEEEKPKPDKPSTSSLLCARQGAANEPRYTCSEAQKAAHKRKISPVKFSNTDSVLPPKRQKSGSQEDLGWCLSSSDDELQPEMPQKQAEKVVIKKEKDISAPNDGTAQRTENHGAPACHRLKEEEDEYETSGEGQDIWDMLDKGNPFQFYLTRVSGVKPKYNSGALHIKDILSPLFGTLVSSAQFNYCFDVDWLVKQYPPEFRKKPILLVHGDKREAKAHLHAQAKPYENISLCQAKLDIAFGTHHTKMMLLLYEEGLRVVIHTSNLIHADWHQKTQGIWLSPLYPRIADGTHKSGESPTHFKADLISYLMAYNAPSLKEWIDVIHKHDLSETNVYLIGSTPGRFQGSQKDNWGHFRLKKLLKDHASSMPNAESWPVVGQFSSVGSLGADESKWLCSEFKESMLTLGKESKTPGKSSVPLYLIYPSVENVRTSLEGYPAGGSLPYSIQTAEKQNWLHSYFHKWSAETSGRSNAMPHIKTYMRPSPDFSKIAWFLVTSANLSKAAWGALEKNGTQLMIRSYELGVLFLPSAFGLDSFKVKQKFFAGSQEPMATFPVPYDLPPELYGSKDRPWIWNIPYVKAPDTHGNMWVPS
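Enzyme-compound mixtures sat 15 min at room temperature, followed by a 5 min reaction with 15 nM final substrate and 10 min with AlphaScreen beads. Recombinant human Tdp1 was used at 1 nM final.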
Giardia killer – Small Molecules that selectively kill Giardia lamblia: qHTS; Giardia lamblia trophozoite viability; activity change, % at 7.66 µM, hits read low; 340,000 compounds, 0.15% hits; AID 540267, 2011; in the data active = activity change below about -80%; inconclusive = between about -30% and that limit;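 also: parasites exposed to compound for two days anaerobically before the ATP read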
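Trophozoite viability was measured as ATP-dependent luminescence, read 15-30 min after reagent addition. Before that, parasites at 100 cells/well were exposed to compounds for 48 h, anaerobically, at 37 deg C.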
TDP1 cell CPT – qHTS for Inhibitors of human tyrosyl-DNA phosphodiesterase 1 (TDP1): qHTS in cells in presence of CPT. chicken DT40 Tdp1-/-;hTDP1 cells + 20 nM CPT, ATP luminescence, 48 h. Potency, µM (doses to about 46.2 µM), for inactives: top-dose activity change, negative = growth inhibition, most hits filed as inhibitors. 420,000 compounds, 12% hits; also: potency is read from the fitted curve at half-maximal effect; nearly all actives have a fitted effect of over 55% in size
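Chicken DT40 Tdp1-/- cells complemented with human TDP1, 400 cells/well, exposed to compounds plus 20 nM camptothecin for at least 48 h at 37 C; viability read as ATP content by CellTiter-Glo luminescence.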
TDP1 cell noCPT – qHTS for Inhibitors of human tyrosyl-DNA phosphodiesterase 1 (TDP1): qHTS in cells in absence of CPT; DT40 Tdp1-/- hTDP1 cells, no CPT, ATP luminescence, 48 h; Potency, µM (titrated, usually from 46.2 µM), for inactives: at the top dose activity change, negative = growth inhibition, usual class: inhibitors; 420,000 compounds, 15% hits; AID 686978, 2013; also: potency is read from the fitted curve at half-maximal effect; nearly all actives have a fitted effect of over 55% in size
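Seeded 400 DT40-hTDP1 cells/well (vehicle DMSO, no 20 nM CPT); pinned compounds; ≥48 hr at 37 °C; CellTiter-Glo luminescence as viability measure.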
IL1B secr inh – qHTS for Inhibitors of Inflammasome Signaling: IL-1-beta AlphaLISA Primary Screen; AID 743279, 2014; activity change, % at 57.5 µM; THP-1 LPS/ATP IL-1B secretion, AlphaLISA, 16 h; active compounds read low; 360,000 compounds, 4.7% hits; in the data active = activity change below about -50%; inconclusive = mostly about -30% to -49%
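THP-1 cells pretreated 1 hr with compounds (up to 57.5 uM final), then stimulated with LPS (250 ng/mL final) plus ATP (1.25 mM final); secreted IL-1B measured by AlphaLISA after 16 hr, decreased signal indicating inhibition.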
ELG1 repair inh – qHTS screen for small molecules that inhibit ELG1-dependent DNA repair in human embryonic kidney (HEK293T) cells expressing luciferase-tagged ELG1 | HEK293T ELG1-luciferase reporter, luminescence, 16 h; DNA damage induced by 5-fluorouridine | AID 504467, 2011 | Potency, µM (doses to about 46.1 µM), for inactives: at the highest dose activity change, negative = inhibition, most hits filed as inhibitors | 330,000 compounds, 2.3% hits; also: potency is read from the fitted curve at half-maximal effect; nearly all actives have a fitted effect of over 55% in size
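Step one: seed 2,000 cells per well. Step two: pin-transfer compound or DMSO alongside 5-fluorouridine. Step three: incubate 16 hr, 37 °C, 5% CO2. Step four: add ONE-Glo, wait 30 min, read luminescence.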
Starred values were filed as active, the others as inactive; ? = inconclusive; . = not tested or not shown; [ ] = dose if it differs, or a comment. Unless noted, calls follow the shape of the dose curve; as a rule, active = well fitted curve in the direction sought with a large enough effect; inconclusive = small, poorly fitted or top-dose-only effect, or another doubt; inactive = no such curve, though single readings can be large; an effect the other way counts as inactive or inconclusive. % is scaled to controls: 0 for no effect and ±100 for the full control effect.

SMILES	TDP1 block	Giardia killer	TDP1 cell CPT	TDP1 cell noCPT	IL1B secr inh	ELG1 repair inh
CCC(O)(CC)C(=O)N/N=C/c1cc(Br)cc(Br)c1O	11.2%	7.6	20.6µM*	14.6µM*	76.6	23.1µM*
COc1ccc(OC)c(NC(=O)c2cn3c4c(ccc(Cl)c4c2=O)OC(C)C3)c1 (stereo unspecified)	-6.2%	.	17.9%	-16.7%	.	.
N#Cc1nc(COc2ccccc2)oc1N1CCOCC1	4.1%	-5.0	-11.0%	-2.1%	-18.2	?
COc1ccc([N+](=O)[O-])cc1NC(=O)CC(c1ccccc1)c1ccccc1	1.8%	-10.0	?	?	16.6	?
Cc1nc2c(C(=O)NCCCN(CC(C)C)CC(C)C)cnn2c(C)c1Cc1c(F)cccc1Cl	5.2%	.	23.1µM*	20.6µM*	.	.
O=C(NCc1cccnc1)C1CCN(c2ccc(S(=O)(=O)N3CCOCC3)cc2Cl)CC1	-3.6%	-11.8	?	?	24.3	16.4µM*
CC(NS(=O)(=O)c1ccc2c(c1)c(=O)n(C)c(=O)n2C)C(=O)NC1CCCCC1 (stereo unspecified)	1.1%	-2.3	-5.4%	17.4%	17.7	13.5%
Cc1ccc(C)c(NS(=O)(=O)c2cc(C(=O)Nc3ccccc3-c3ccccc3)ccc2C)c1	-2.0%	11.1	?	?	?	?
Cc1cccc(-n2nnnc2S(C)(=O)=O)c1	4.7%	.	1.16µM*	0.731µM*	.	.
CCn1nc(C)cc1C(=O)Sc1cccc(Br)c1	-3.5%	-1.7	3.66µM*	4.61µM*	-101.8*	12.9%
COc1cc(C(=O)N2CCN(c3ccccc3)CC2)c2ccccc2n1	.	12.7	0.92µM*	0.731µM*	78.2	.
Cn1c(=O)c(C(=O)CCl)c(N)n(Cc2ccccc2)c1=O	-1.3%	6.7	4.11µM*	4.61µM*	-95.1*	?
CCOC(=O)c1sc2nc(N3CCOCC3)c3c(c2c1N)CCC3	6.2%	-9.9	-27.5%	?	?	?
CCCC1=[N+](CC(=O)c2ccc(C)cc2)CCn2cccc21	2.7%	0.9	?	18.4µM*	-1.7	12.9%
CCOC(=O)C1=C(O)/C(=C/c2ccc(OCC(=O)O)c(OCC)c2)SC1=Nc1ccc(C)cc1	4.8%	-24.2	-26.4%	-23.3%	4.6	?
COc1ccc(CNC(=O)c2cc(-c3ccc(OC)c(OC)c3)nc3n[nH]c(-c4ccc(C)cc4)c23)cc1	4.4%	.	5.8µM*	5.17µM*	.	.
c1ccc(N2CCN(c3nccn4ccnc34)CC2)nc1	.	.	?	-24.8%	-3.7	.
Cc1ccc2oc(=O)c3cc(C(=O)N4CCN(c5ccccc5)CC4)sc3c2c1	2.3%	.	4.5%	17.1%	.	.
C/C(=N\NC(=O)C(=O)Nc1cccc(Cl)c1)c1ccncc1	1.1%	-6.0	11.6µM*	7.31µM*	-1.8	1.9%
Cc1cccc(N(Cc2ccccc2)C(=O)c2ccc(S(C)(=O)=O)cc2)c1	3.5%	4.1	16.4µM*	?	0.0	-1.1%
Cc1ccc(C)c(C(=O)C(C)Sc2nc3nn(-c4ccccc4)c(=O)c-3c3n2CCCCC3)c1 (stereo unspecified)	6.4%[56.1 µM]	-6.7	?	20.6µM*	0.0	0.5%
CCCOc1cccc(C2C(C(=O)c3ccc(C)o3)=C(O)C(=O)N2c2nc(C)c(C(C)=O)s2)c1 (stereo unspecified)	10.5%[56.1 µM]	-1.4	?	23.1µM*	19.8	13.5%
O=C(Nc1cc(S(=O)(=O)N2CCCCC2)ccc1N1CCCCC1)C1CC1	3.8%	-20.6	-93.2%	16.4µM*	-3.5	-22.8%
COC(=O)c1c(-c2ccccc2)nn(-c2ccccc2)c1C(=O)OC	.	-11.1	?	?	3.8	-7.9%
O=C(NN1C(=O)/C(=C/c2ccc(O)c(O)c2)SC1=S)c1ccccc1	8.4%	-2.0	?	11.6µM*	30.6	-27.9%
SMILES	TDP1 block	Giardia killer	TDP1 cell CPT	TDP1 cell noCPT	IL1B secr inh	ELG1 repair inh
CC(C)C[C@@H](COCc1ccc(Cl)cc1)N1CCN(C(=O)c2ccc(C(F)(F)F)cc2)CCC1=O	.	.	?	20.6µM*	?	.
CCn1nnc2cc(C(=O)Nc3ccc(OC)cc3)ccc21	7.9%	.	-18.6%	-10.0%	.	.
COc1cc2cnc(-c3ccccc3)c(-c3ccc([N+](=O)[O-])cc3)c2cc1OC	5.0%	14.8	?	?	-9.7	?
CC(C)CN(CC(C)C)CC(O)Cn1cc(/C=C/C(=O)c2ccccc2)c2ccccc21 (stereo unspecified)	2.5%	.	4.11µM*	4.61µM*	.	.
CC(NC(=O)c1ccccc1NC(=O)CN1CCc2ccccc2C1)c1ccccc1 (stereo unspecified)	0.3%	-2.3	-17.2%	?	47.0	13µM*
COc1cccc(C(=O)NCC(c2ccco2)N2CCc3ccccc3C2)c1 (stereo unspecified)	-2.4%[0.505 µM]	-10.9	-3.3%	-8.3%	-15.2	-8.3%
CCSc1ncc(Cl)c(C(=O)N(Cc2ccc(C(C)(C)C)cc2)C2CCS(=O)(=O)C2)n1 (stereo unspecified)	0.0%	.	?	?	.	.
COc1ccccc1CNC(=O)c1cc2cc3ccc(Cl)cc3nc2o1	4.7%	.	10.7%	-10.3%	.	.
CC1(C)COC(c2cccc([N+](=O)[O-])c2)OC1	.	8.7	-10.2%	-2.4%	-7.7	.
Cc1cccc(N2CC(=O)N(c3cccc(C)c3)CC2=O)c1	4.2%	3.5	-5.7%	-15.4%	23.2	5.4%
CCC(=O)N/C(N)=N/c1nc2ccccc2o1	5.5%	-4.3	?	?	29.2	?
COc1cc(S(=O)(=O)N2CCN=C2c2ccccc2)ccc1F	5.5%	31.8	?	23.1µM*	3.0	0.4%

Source: PubChem
